Data: PubChem BioAssay (NCATS)
Values without a mark were called inactive. Records with an inconclusive call do not appear. The source made the active and inactive calls. Unless noted, the call rests on the fitted dose curve; in most records, active means well fitted curve in either direction with a large enough effect (not every such curve was filed as active); inconclusive means small, poorly fitted or top-dose-only effect, or another doubt; inactive means flat fitted curve, though single readings scatter.

Experiments:
[1] = molecular target: Lysosomal acid glucosylceramidase (Homo sapiens) (UniProt P04062); experiment: Glucocerebrosidase-p2 (AID 348; in the data active means potency below about 10 µM; further: potency means the concentration at half of the fitted maximal effect); settings: purified GBA, blue fluorogenic substrate, 40 min
Sequence of Lysosomal acid glucosylceramidase (Homo sapiens) (P04062 whole entry, looked up): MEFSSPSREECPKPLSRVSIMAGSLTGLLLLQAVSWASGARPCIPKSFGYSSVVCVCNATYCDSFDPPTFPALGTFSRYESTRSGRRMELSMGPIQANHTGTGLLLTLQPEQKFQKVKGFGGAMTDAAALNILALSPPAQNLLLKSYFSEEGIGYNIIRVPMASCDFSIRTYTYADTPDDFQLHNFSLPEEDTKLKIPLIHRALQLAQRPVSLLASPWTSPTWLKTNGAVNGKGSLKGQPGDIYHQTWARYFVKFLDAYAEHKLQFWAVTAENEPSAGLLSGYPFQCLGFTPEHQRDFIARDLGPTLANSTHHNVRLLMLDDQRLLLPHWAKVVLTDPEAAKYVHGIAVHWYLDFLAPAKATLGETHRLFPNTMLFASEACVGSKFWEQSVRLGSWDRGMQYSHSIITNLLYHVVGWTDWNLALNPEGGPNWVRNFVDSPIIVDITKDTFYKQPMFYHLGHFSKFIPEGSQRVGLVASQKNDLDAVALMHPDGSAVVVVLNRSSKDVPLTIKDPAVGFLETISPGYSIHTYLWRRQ
In short: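 Compounds titrated from 0.6 nM upwards against 0.2 nM enzyme in pH 5.9 citric acid/KH2PO4, taurocholate, tween-20; blue fluorogenic substrate 80 uM, 40 min room temperature, stopped and read Ex 365/Em 440 for AC50.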

[2] = molecular target: Cytochrome P450 1A2 (Homo sapiens) (UniProt P05177); experiment: p450-cyp1a2 (AID 410; calls by dose curve; further: potency means the concentration at half of the fitted maximal effect); settings: recombinant CYP1A2, luciferin-ME demethylation, luminescence; series mostly up to 11.4 µM
Sequence of Cytochrome P450 1A2 (Homo sapiens) (P05177 whole entry, looked up): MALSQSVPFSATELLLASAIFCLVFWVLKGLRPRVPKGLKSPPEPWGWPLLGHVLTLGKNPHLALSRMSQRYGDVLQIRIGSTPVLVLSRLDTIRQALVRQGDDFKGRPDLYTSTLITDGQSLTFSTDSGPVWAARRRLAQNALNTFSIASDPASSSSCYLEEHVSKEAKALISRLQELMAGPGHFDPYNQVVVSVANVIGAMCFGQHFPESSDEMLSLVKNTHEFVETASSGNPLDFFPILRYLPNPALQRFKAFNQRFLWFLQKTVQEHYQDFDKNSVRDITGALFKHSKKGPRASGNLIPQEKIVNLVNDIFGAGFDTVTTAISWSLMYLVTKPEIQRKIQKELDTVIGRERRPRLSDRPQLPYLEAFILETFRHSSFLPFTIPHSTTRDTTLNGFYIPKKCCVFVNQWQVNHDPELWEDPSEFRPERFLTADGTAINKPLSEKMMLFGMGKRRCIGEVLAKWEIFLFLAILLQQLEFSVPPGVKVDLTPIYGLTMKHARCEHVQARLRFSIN
In short: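 Inhibition was calculated relative to 57 uM furafylline (full inhibition). The reaction used human CYP1A2 at 20nM with Luciferin-ME at its Km, 100uM, driven by an NADPH-regenerating system for 60 min at room temperature.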

[3] = NFAT Signaling Pathway (AID 444); settings: Jurkat NFAT-bla M1, carbachol, beta-lactamase ratio, 5 h; at 7.69 µM (top of the series) unless noted;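 further: carbachol stimulus at about its EC50 of 1 µM final; on the % scale 0 is the no-effect control and ±100 the full control effect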
In short: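 Jurkat cells with NFAT-driven β-lactamase reporter and co-expressed M1 receptor, stimulated with carbachol (final 1 uM, ~EC50), compound titration, 5 h at 37 °C. CCF4 loaded 1 h at RT; 460/530 nm ratio gave %activity and AC50.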

[4] = Stat Signaling Pathway (AID 446); settings: ME-180 SIE beta-lactamase reporter, IL-6 stimulated, 5 h; at 7.69 µM (top of the series) unless noted;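 further: ME-180 cervical cancer cells given 40 pM IL-6 alongside compound; SIE-controlled beta-lactamase reporter measured as 460/530 nm FRET emission ratio; on the % scale 0 is the no-effect control and ±100 the full control effect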
In short: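 ME-180 cells carrying a SIE-driven beta-lactamase reporter are stimulated with 40 pM IL-6 for 5 h at 37C in the presence of compound. The 460/530 nm FRET substrate ratio is read after 2.5 h at RT. Data are normalised to 300 pM IL-6 and to 125 nM JAK inhibitor controls.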

[5] = molecular target: Glucocorticoid receptor (Homo sapiens) (UniProt P04150); experiment: GR-GFP Redistribution (AID 450;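 active means compounds whose dose series gives a full or clear partial fitted curve of increased nuclear translocation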; further: potency means the concentration at half of the fitted maximal effect); settings: U2OS GR-GFP nuclear translocation, laser cytometry, 2 h
Sequence of Glucocorticoid receptor (Homo sapiens) (P04150 whole entry, looked up, the tested form may be a part): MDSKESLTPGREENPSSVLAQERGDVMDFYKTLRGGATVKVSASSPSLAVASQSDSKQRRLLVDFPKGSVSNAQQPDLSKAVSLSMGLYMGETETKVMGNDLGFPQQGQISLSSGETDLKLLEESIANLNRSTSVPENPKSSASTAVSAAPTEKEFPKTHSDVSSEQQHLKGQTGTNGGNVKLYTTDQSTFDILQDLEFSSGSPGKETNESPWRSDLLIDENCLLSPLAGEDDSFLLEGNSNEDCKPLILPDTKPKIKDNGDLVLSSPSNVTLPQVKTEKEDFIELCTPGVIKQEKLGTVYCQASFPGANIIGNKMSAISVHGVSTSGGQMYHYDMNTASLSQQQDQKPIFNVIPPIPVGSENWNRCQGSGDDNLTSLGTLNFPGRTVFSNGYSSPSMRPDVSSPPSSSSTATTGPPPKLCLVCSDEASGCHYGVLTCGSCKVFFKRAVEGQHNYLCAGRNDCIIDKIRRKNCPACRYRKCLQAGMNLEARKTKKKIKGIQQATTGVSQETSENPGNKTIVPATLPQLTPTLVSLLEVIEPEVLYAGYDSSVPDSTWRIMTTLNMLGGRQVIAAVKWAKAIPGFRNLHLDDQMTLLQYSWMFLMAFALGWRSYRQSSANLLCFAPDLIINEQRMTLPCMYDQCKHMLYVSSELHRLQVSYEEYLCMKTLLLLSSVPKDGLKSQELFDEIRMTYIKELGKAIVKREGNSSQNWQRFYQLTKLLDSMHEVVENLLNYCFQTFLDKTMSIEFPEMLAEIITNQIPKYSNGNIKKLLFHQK

[6] = molecular target: Glucocorticoid receptor (Homo sapiens) (UniProt P04150); experiment: GR-EFC Redistribution (AID 451; calls by dose curve; further: potency means the concentration at half of the fitted maximal effect); settings: CHO-K1 GR-EFC translocation, beta-gal luminescence, 2 h
In short: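 CHO-K1 cells expressing nuclear EA and GR-ED fragments of b-gal; compounds titrated up to 46 uM final, 2 h at 37 C. GR nuclear translocation read as complemented b-gal luminescence after 1 h RT detection.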

[7] = molecular target: Mitogen-activated protein kinase 10 (Mus musculus) (UniProt Q61831); experiment: JNK3 AlphaScreen Assay (AID 530); settings: JNK3 lysate, c-Jun phosphorylation; series mostly up to 11.4 µM;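 further: kinase came from lysate of stimulated human HepG2 cells; signal reports phosphorylation of biotinylated GST-cJun 1-79 at Ser73 with 10 µM ATP; on the % scale 0 is the no-effect control and ±100 the full control effect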
In short: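 qHTS format: compounds tested as titrations against IL-1beta/TNF-alpha-activated HepG2 lysate JNK3 with biotin-GST-cJun substrate and 10 uM ATP at room temperature. Loss of anti-phospho-cJun AlphaScreen signal indicates inhibition.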

[8] = molecular target: Cytochrome P450 2C9 (Homo sapiens) (UniProt P11712); experiment: qHTS Assay for Inhibitors and Substrates of Cytochrome P450 2C9 (AID 883; active means well fitted curve in the direction sought with a large enough effect; an effect the other way counts as inactive or inconclusive; further: potency means the concentration at half of the fitted maximal effect; nearly all actives have a fitted effect of over 60% in size); settings: recombinant CYP2C9, luciferin-H luminescence, 60 min; series mostly up to 11.4 µM
Sequence of Cytochrome P450 2C9 (Homo sapiens) (P11712 whole entry, looked up): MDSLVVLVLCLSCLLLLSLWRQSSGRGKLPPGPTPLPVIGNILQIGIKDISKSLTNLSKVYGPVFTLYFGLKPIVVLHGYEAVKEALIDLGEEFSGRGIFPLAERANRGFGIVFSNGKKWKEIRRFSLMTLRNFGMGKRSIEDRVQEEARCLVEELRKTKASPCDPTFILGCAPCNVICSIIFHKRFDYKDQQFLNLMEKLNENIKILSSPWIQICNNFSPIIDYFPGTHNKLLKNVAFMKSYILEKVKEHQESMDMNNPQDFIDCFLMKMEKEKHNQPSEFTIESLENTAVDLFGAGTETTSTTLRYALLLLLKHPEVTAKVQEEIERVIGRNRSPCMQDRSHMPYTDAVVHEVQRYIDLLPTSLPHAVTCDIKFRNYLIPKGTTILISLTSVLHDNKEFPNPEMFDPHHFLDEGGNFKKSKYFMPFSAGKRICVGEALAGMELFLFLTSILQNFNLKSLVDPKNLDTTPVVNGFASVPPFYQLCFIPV
In short: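 Human CYP2C9 (10nM) with Luciferin-H at 100uM (its KM) in 25mM KPO4; compound preincubated 10 min at 37C, then NADPH regeneration for 60 min at 37C. Luciferin read by luminescence after detection reagent; normalized to 57uM sulphaphenazole as full inhibition.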

[9] = molecular target: Cytochrome P450 3A4 (Homo sapiens) (UniProt P08684); experiment: qHTS Assay for Activators of Cytochrome P450 3A4 (AID 885; active means well fitted curve in the direction sought with a large enough effect; an effect the other way counts as inactive or inconclusive; further: nearly all actives have a fitted effect of over 65% in size); settings: recombinant CYP3A4, Luciferin-PPXE luminescence, 60 min; series mostly up to 11.4 µM
Sequence of Cytochrome P450 3A4 (Homo sapiens) (P08684 whole entry, looked up): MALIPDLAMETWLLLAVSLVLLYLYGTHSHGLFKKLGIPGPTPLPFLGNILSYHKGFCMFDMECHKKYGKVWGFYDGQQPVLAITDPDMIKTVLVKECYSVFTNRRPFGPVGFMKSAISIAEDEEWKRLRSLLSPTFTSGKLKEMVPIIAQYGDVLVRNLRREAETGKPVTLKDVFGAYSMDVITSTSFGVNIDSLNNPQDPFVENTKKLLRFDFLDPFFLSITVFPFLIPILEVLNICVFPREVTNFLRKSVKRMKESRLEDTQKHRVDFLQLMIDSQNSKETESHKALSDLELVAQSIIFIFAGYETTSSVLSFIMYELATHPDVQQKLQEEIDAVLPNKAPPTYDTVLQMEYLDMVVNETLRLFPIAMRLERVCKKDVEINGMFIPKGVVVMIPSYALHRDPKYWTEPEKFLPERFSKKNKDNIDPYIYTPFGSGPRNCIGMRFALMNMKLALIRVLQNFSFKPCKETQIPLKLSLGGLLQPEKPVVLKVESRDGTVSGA
In short: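 Human CYP3A4 (20 nM) with Luciferin-PPXE at 25 uM (its KM) in 200 mM KPO4; 10 min compound preincubation, then NADPH regeneration and 60 min reaction at RT. Luciferin read by luminescence; normalized to 57 uM ketoconazole full inhibition.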

[10] = molecular target: Cytochrome P450 2C19 (Homo sapiens) (UniProt P33261); experiment: qHTS Assay for Inhibitors and Substrates of Cytochrome P450 2C19 (AID 899; active means well fitted curve in the direction sought with a large enough effect; an effect the other way counts as inactive or inconclusive; further: nearly all actives have a fitted effect of over 60% in size; further: potency means the concentration at half of the fitted maximal effect; on activity, negative = inhibition: on the % scale 0 is the no-effect control and ±100 the full control effect); settings: recombinant CYP2C19, luciferin-H EGE luminescence; series mostly up to 11.4 µM
Sequence of Cytochrome P450 2C19 (Homo sapiens) (P33261 whole entry, looked up): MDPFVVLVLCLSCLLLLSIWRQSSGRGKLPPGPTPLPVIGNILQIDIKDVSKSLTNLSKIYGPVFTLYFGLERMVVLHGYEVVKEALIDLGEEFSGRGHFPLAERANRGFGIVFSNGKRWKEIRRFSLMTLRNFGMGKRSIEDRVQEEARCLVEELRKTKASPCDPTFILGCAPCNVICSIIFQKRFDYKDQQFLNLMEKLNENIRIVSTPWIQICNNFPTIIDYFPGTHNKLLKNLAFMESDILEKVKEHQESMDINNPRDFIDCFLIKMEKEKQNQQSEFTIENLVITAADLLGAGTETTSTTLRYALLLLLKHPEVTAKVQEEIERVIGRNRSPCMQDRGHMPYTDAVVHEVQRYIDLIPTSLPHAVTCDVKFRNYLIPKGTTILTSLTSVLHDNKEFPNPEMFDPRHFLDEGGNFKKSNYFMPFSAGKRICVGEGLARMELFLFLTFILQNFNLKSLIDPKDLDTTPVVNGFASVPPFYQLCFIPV
In short: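 5 nM human CYP2C19 with 10uM Luciferin-H EGE (at KM) in 50mM KPO4, compound preincubated 10 min at 37C, then NADPH regeneration for 60 min at 37C. Luciferin read by luminescence after detection reagent; normalized to 57uM ketoconazole as full inhibition.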

[11] = molecular target: Cytochrome P450 3A4 (Homo sapiens) (UniProt P08684); experiment: qHTS Assay for Inhibitors and Substrates of Cytochrome P450 3A4 (AID 884; active means well fitted curve in the direction sought with a large enough effect; an effect the other way counts as inactive or inconclusive; further: potency means the concentration at half of the fitted maximal effect; nearly all actives have a fitted effect of over 50% in size); settings: recombinant CYP3A4, Luciferin-PPXE luminescence; series mostly up to 57.1 µM
In short: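 20 nM human CYP3A4 with 25 uM Luciferin-PPXE (at KM) in 200 mM KPO4, preincubated 10 min with compound; NADPH regeneration started a 60 min RT reaction. Luciferin detected by luminescence, normalized to 57 uM ketoconazole as full inhibition.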

[12] = molecular target: 3',5'-cyclic-AMP phosphodiesterase 4B (Homo sapiens) (UniProt Q07343); experiment: qHTS Assay for Inhibitors of PDE-IV (AID 607; active means well fitted activation curve with a large enough effect in the main read-out, with a control signal flat, not every such curve was filed as active; further: % of control where 0% means no effect); settings: HEK293 ACTOne CNG channel cells, membrane potential fluorescence; series mostly up to 22.9 µM
Sequence of 3',5'-cyclic-AMP phosphodiesterase 4B (Homo sapiens) (Q07343 whole entry, looked up): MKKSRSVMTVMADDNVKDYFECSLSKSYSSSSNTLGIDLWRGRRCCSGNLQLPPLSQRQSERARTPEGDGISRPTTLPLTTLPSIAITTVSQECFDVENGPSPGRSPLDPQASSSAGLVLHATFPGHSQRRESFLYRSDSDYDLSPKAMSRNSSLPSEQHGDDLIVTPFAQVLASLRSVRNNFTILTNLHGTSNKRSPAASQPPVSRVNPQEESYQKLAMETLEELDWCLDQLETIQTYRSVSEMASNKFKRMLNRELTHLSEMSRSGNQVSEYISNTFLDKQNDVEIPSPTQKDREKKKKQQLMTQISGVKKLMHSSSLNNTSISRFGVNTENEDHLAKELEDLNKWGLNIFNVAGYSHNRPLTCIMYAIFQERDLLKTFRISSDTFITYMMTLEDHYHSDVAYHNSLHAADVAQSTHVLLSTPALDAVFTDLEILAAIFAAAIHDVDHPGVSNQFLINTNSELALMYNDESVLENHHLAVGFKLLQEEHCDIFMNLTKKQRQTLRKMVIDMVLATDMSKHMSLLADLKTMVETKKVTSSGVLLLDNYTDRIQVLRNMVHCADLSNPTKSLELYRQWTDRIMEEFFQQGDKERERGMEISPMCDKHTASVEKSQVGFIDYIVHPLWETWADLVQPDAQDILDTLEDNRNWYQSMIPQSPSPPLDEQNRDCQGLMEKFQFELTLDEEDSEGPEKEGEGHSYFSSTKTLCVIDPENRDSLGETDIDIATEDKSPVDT
In short: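 HEK293 ACTOne cells with CNG channel (1000/well), endogenous PDE4; membrane potential dye, compounds up to 22.9 uM final. Fluorescence Ex 535/Em 590; RO 20-1724 (100 uM final) as reference.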

[13] = qHTS Assay for Identification of Small Molecule Agonists for Hypoxia Response Element Signaling Pathway (AID 914; active means well fitted activation curve with a large enough effect in the signal ratio, with a control signal flat, not every such curve was filed as active; the % refers to the signal ratio; further: potency means the concentration at half of the fitted maximal effect); settings: ME-180 (cervical carcinoma) HRE-bla reporter, beta-lactamase ratio, CoCl2, 17 h; activation: active compounds read high
In short: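 In Opti-MEM containing 0.5% dialyzed FBS and 10 mM HEPES, ME-180 HRE-bla cells received a compound titration and EC50 CoCl2. They were incubated 17 hours, then CCF4-loaded 2.5 hours at room temperature before ratio reading.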

| Compound | Potency [1] [µM] | Potency [2] | activity change, negative = inhibition [3] [%] | activity, negative = inhibition [4] [%] | Potency [5] [µM] | Potency [6] [µM] | Potency [7] | Potency [8] | Potency [9] | Potency [10] | Potency [11] | Potency [12] | Potency [13] |
| --- | --- | --- | --- | --- | --- | --- | --- | --- | --- | --- | --- | --- | --- |
| N#Cc1c(NC(=O)C(F)(F)F)sc2c3c(=O)c4ccccc4c(=O)c=3oc3ccccc3c12 | > 11.4 | 1 µM (active) | 13.7 | 0.0272 | > 46 | > 9.22 | inactive | 0.0501 µM (active) | inactive | 0.501 µM (active) | – | – | – |
| COCCn1c(=O)c(CCc2ccccc2)nc2cnc(Oc3cccc(Cl)c3)nc21 | > 11.4 | 3.98 µM (active) | -14.7 | -17.3 | > 9.22 | – | – | – | inactive | – | 0.794 µM (active) | – | – |
| COc1ccc(C(=O)[C@H](Br)[C@H](Br)C(=O)O)cc1 | > 11.4 | 3.98 µM (active) | – | – | > 46 | > 9.22 | inactive | – | – | – | – | inactive | – |
| O=C(O)c1nc(-c2ccccc2)[nH]c1C(=O)O | > 11.4 | 1 µM (active) | -19.8 | -26.6 | > 46 | – | inactive | – | – | 3.16 µM (active) | – | inactive | – |
| CCCC1c2c(ccc3ccccc23)Oc2ccc3ccccc3c21 | > 11.4 | 0.631 µM (active) | – | 10.6 | > 46 | > 9.22 | inactive | – | – | 0.631 µM (active) | – | inactive | – |
| CC(C)(C)c1c2c(c(C(C)(C)C)c3c1OCN(Cc1ccccc1)C3)OCN(Cc1ccccc1)C2 | > 11.4 | – | 0.0878 | -2.37 | > 46 | > 9.22 | inactive | – | – | inactive | – | inactive | – |
| COc1cccc(Nc2ncc3nc(CCc4ccccc4)c(=O)n(C[C@H]4CCCO4)c3n2)c1 | > 11.4 | – | -6.15 | -12.8 | > 9.22 | > 46 | inactive | – | – | – | – | – | – |
| N#CCCn1c(=O)c(-c2cccs2)nc2cnc(Oc3cccc(Cl)c3)nc21 | > 11.4 | 3.16 µM (active) | – | – | > 9.22 | > 46 | inactive | – | inactive | – | – | – | 1.58 µM (active) |
| Cc1ncc(CSc2ccccc2N)c(CO)c1O | > 11.4 | – | 1.52 | -0.62 | > 46 | > 9.22 | inactive | – | – | – | – | inactive | – |
| O=C1/C(=C/c2ccccc2)[C@@H](NC2CCCCC2)c2ccccc21 | > 11.4 | 1 µM (active) | – | – | – | > 9.22 | inactive | 3.98 µM (active) | inactive | 1.26 µM (active) | – | inactive | – |
